# Assay outcomes (PubChem BioAssay)
# nsP2pro inh = inhibitors of chikungunya virus nsP2 protease | Q8JUX6 | FRET peptide cleavage, nsP2pro, fluorescence 1 h | Potency, µM (top dose mostly 24.9 µM), for the others: top-dose activity change, negative = inhibition, actives largely listed as inhibitors | 31,000 compounds, 1.1% hits; also: nearly all actives have a fitted effect of over 60% in size
#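 Purified recombinant nsP2pro (150 nM final) in 10 mM Tris-HCl pH 8.0 with 0.01% Tween 20 was preincubated 15 min at room temperature with compound (7 concentrations, up to 25 uM). FRET peptide 2 substrate (2.5 uM final) was then added; fluorescence was read after 1 h.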
# nsP2 cell sec = inhibits CHIKV nsP2 protease in cells | shares compounds with nsP2pro inh | cell-based CHIKV nsP2 protease reporter assay | Potency, µM (top dose mostly 51.1 µM), for inactives: top-dose activity change, negative = inhibition, usual class: inhibitors | 450 compounds, 10% hits | AID 1964100; also: nearly all actives have a fitted effect of over 70% in size
# NSP2 full ctr = full-length CHIKV NSP2 protease inhibition, selectivity. shares compounds with nsP2pro inh. Full-length CHIKV NSP2 protease enzymatic counterscreen. Potency, µM (top dose mostly 50.7 µM), without a hit: at the highest dose activity change, negative = inhibition, actives largely listed as inhibitors. 410 compounds, 39% hits; also: nearly all actives have a fitted effect of over 65% in size
# Furin counterscr = inhibits human furin in a CHIKV nsP2 protease selectivity counterscreen | 410 compounds, 6% hits | shares compounds with nsP2pro inh | Recombinant human furin enzymatic counterscreen, fluorogenic substrate | AID 1964102 | Potency, µM (series often up to 50.6 µM), inactives show top-dose activity change, negative = inhibition, most hits filed as inhibitors
# NS23 peptide cs = selectivity test for CHIKV nsP2 protease inhibitors: endogenous NS2/3 peptide. Potency, µM (titrated, usually from 51 µM), for inactives: top-dose activity change, negative = inhibition, usual class: inhibitors. Purified CHIKV nsP2 protease, endogenous NS2/3 peptide cleavage. shares compounds with nsP2pro inh. 410 compounds, 34% hits; also: nearly all actives have a fitted effect of over 55% in size
# Papain cs = inhibits papain in a CHIKV nsP2 protease selectivity counterscreen | shares compounds with nsP2pro inh | purified papain protease activity, enzymatic inhibition | Potency, µM (series often up to 51 µM), without a hit: at the top dose activity change, negative = inhibition, usual class: inhibitors | 410 compounds, 5% hits
# nsP2pro confirm = CHIKV nsP2 protease inhibition, confirmatory qHTS | 410 compounds, 43% hits | CHIKV nsP2 protease enzymatic activity, qHTS | AID 1964105 | Potency, µM (doses to about 25.5 µM), without a hit: at the highest dose activity change, negative = inhibition, most hits filed as inhibitors | shares compounds with nsP2pro inh; also: nearly all actives have a fitted effect of over 75% in size
# HCV NS3 counter = inhibits HCV NS3/4A protease in an nsP2pro selectivity counterscreen; shares compounds with nsP2pro inh; HCV NS3/4A protease biochemical counterscreen; Potency, µM (top dose mostly 50.9 µM), actives largely listed as inhibitors; 410 compounds, 20% hits; also: nearly all actives have a fitted effect of over 55% in size
# Active calls of the source: *; i = inactive; u = inconclusive; ! = not confirmed by another sample; [ ] = remark or other dose. This is one part of a sample in which hits are shown more often than they occur. Calls follow the shape of the full dose curve. % is scaled to controls: 0 for no effect and ±100 for the full control effect; potency is read from the fitted curve at half-maximal effect.
SMILES,nsP2pro inh,others
Cc1ccnc(NC(=S)N2CC3CN(c4ccc(Cl)cc4C(F)(F)F)CC3C2)c1 (centres undefined),i,
Cc1cc(NS(=O)(=O)c2ccc(N(C)C(=O)Cc3ccc(Cl)c(Cl)c3)cc2)no1,-7%,
Cc1cnc(CC2CCN(S(=O)(=O)c3ccc4c(c3)CCC4)CC2)n1CC1CC1,i,
CS(=O)(=O)CCNCc1ccc(-c2ccc3ncnc(Nc4ccc(OCc5cccc(F)c5)c(Cl)c4)c3c2)o1,75%,
Cc1cc(-c2ccc(/C=C3\SC(=Nc4ccc(Cl)c(C(=O)O)c4)NC3=O)o2)c([N+](=O)[O-])cc1C,-23%,
C(#Cc1cccc(CN2CCOCC2)c1)CCN1CCCCC1,9.9µM*,nsP2 cell sec=6%;NSP2 full ctr=u;Furin counterscr=-12%;NS23 peptide cs=u;Papain cs=-10%;nsP2pro confirm=u;HCV NS3 counter=i
CCCCc1ccc(C(=O)Nc2cc(-c3ccc(Cl)cc3)nn2-c2ccc(Cl)cc2)cc1,-3%,
COC(=O)CCC(=O)OC[C@]1(C)CCC[C@@]2(C)C3CC[C@]4(C)C=CC3(CCC12)C4 (some centres undefined),-17%[10 µM],
COC(=O)[C@H](OC(C)=O)[C@H]1C(C)(C)C(=O)[C@H]2CC3=C4CC(=O)O[C@@H](c5ccoc5)[C@]4(C)CCC3[C@@]1(C)C2=O (some centres undefined),-10%[10 µM],
c1ccc(-c2cnc(Nc3ccc(OCCN4CCCC4)cc3)s2)cc1,127%,
O=C(NCc1cccnc1)c1cc(CN2CCC(Cc3ccccc3)CC2)on1,i,
COC(=O)c1c(NC(=O)CCCOc2cccc(C)c2)sc2c1CCC2,-16%,
COc1ncc(Nc2ncc([C@@H](C)N3CCN(S(C)(=O)=O)CC3)cc2-c2nc(C)nc(N)n2)cc1F,u,nsP2 cell sec=113%;NSP2 full ctr=0%;Furin counterscr=-17%;NS23 peptide cs=1%;Papain cs=u;nsP2pro confirm=-5%;HCV NS3 counter=i
CC(C)C[C@H]1C(=O)O[C@H](Cc2ccc(N3CCOCC3)cc2)C(=O)N(C)[C@@H](CC(C)C)C(=O)O[C@H](C)C(=O)N(C)[C@@H](CC(C)C)C(=O)O[C@H](Cc2ccc(N3CCOCC3)cc2)C(=O)N(C)[C@@H](CC(C)C)C(=O)O[C@H](C)C(=O)N1C,6%,
CC(C)COc1ccc(-c2ccc(=O)n(CC(=O)NCCc3ccccc3)n2)cc1,i,
CC(=O)N[C@H](CC(C)C)c1nc(-c2ccc(C)nn2)no1,-5%,
COc1ccccc1N1CCN(C(c2ccc(Cl)cc2)c2nnc(-c3cccc(F)c3)o2)CC1 (centres undefined),-13%,
COc1cccc(CNc2ccc(S(=O)(=O)Nc3ccc(C4CCNCC4)cc3)cc2)c1O,-3%,
COc1cc2ncnc(Nc3ccc(O)c(Br)c3)c2cc1OC,43%,
O=C(NCC(F)(F)F)c1cn2cc(-c3ccc(C(F)(F)F)cc3)sc2n1,i,
Cc1cc(C)nc(NC(=S)N2CCN(c3ncc(Cl)cc3Cl)CC2)c1,2%,
CCOC(=O)c1ccc(N2CCN(c3cccc(Cl)c3)CC2)c(NC(=O)Nc2ccc(Cl)cc2)c1,7%,
O=C(NC1CCN(c2cc(-c3cccs3)[nH]n2)C1)c1cccnc1 (centres undefined),-12%,
CO[C@H]1C[C@H](O[C@@H]2[C@H](C)O[C@H](O[C@@H]3/C(C)=C/C[C@@H]4C[C@@H](C[C@]5(C=C[C@H](C)[C@@H](C6CCCCC6)O5)O4)OC(=O)[C@@H]4C=C(C)C(O)[C@H]5OC/C(=C\C=C\[C@@H]3C)[C@]54O)C[C@@H]2OC)O[C@@H](C)[C@@H]1O (some centres undefined),-11%,
CCOc1ccc(CCNC(=O)c2cc3ccccc3n2C)cc1OCC,i,
SMILES,nsP2pro inh,others
COc1ccc(CNc2nc(N3CCCC3CO)ncc2C(=O)NCc2ncccn2)cc1Cl (centres undefined),1%,
C/C(=N\N=C(N)N)c1ccc(NC(=O)Nc2ccc(/C(C)=N/N=C(N)N)cc2)cc1,8.8µM*,nsP2 cell sec=6%;NSP2 full ctr=16µM*;Furin counterscr=16µM*;NS23 peptide cs=29µM*;Papain cs=u;nsP2pro confirm=9µM*;HCV NS3 counter=18µM*
O=C1Cc2c(-c3ccoc3)n[nH]c2CN1Cc1ccccc1,-25%[39.2 µM],
CC1(C)C[C@H](O)C[C@@]2(C)OC(=O)C=C12,49%[39.2 µM],
Oc1ccc(CNc2ccccc2Cl)c2cccnc12,-12%,
c1ccc(-c2[nH]nc3ncc(-c4cn[nH]c4)nc23)cc1,i,
O=C(NC1CCCCC1)N1Cc2[nH]cnc2C[C@H]1c1nc(-c2ccc(Cl)cc2)no1,4.5µM*,nsP2 cell sec=56%;NSP2 full ctr=33µM*;Furin counterscr=-9%;NS23 peptide cs=u;Papain cs=-9%;nsP2pro confirm=10µM*;HCV NS3 counter=i
CN(CCCCCCN(C)C(=O)Oc1ccc[n+](C)c1)C(=O)Oc1ccc[n+](C)c1,-4%,
CCCCN(C)C(=O)Cn1nc(-c2ccccc2C)ccc1=O,-4%,
COC(=O)c1c(NC(=O)CCCOc2cccc(C)c2)sc2c1CCC(C)C2 (centres undefined),-20%,
CCn1ccn2c(-c3ccccc3)nc(C)c2c1=O,i,
C=C1C[C@]23C[C@H]1CC[C@H]2[C@@]1(C)CCC[C@@]2(C)C(=O)O[C@@H]([C@@H]3O)[C@@H]12,-13%,
CCOC(=O)c1noc2ncn(Cc3cccc(C#N)c3)c(=O)c12,-13%,
COc1cccc(-c2csc(NC(=O)c3ccncc3NS(=O)(=O)c3ccc(C)cc3)n2)c1,i,
Brc1cnc2nc(SCc3ccncc3)[nH]c2c1,3%,
Cc1ccc(-c2cc3n(n2)CCCN(C(=O)CCc2cc(Cl)no2)C3)o1,8.9µM*,nsP2 cell sec=15%;NSP2 full ctr=-17%;Furin counterscr=1%;NS23 peptide cs=u;Papain cs=-4%;nsP2pro confirm=u;HCV NS3 counter=i
Fc1ccc(C(c2nnc(-c3ccccc3)o2)N2CCN(c3cccc(Cl)c3)CC2)cc1 (centres undefined),52%,
COc1ccccc1OC1CCN(Cc2ccccc2C#N)CC1,i,
N#Cc1ccc(-c2ccc(CNc3ccc(N4CCC(C(F)(F)F)CC4)cc3)o2)cc1,2.8µM*,nsP2 cell sec=-13%;NSP2 full ctr=u;Furin counterscr=-4%;NS23 peptide cs=-15%;Papain cs=-22%;nsP2pro confirm=u;HCV NS3 counter=u
CC(C)CCN1CC2ON=C(C(=O)O)C2C1 (centres undefined),-3%[39.2 µM],
Cc1cc(C)nc(NC(=S)N2CCN(c3cccc4nccn34)CC2)c1,4%,
C/C=C(\C)C(=O)OC1C[C@@]2(COC(C)=O)O[C@H]2/C=C\[C@@]2(C)O[C@@H]2[C@H]2OC(=O)C(COC(C)=O)=C12 (some centres undefined),3.4µM*,nsP2 cell sec=0%[17.6 µM];NSP2 full ctr=u;Furin counterscr=-8%[17.3 µM];NS23 peptide cs=u;Papain cs=-9%[17.2 µM];nsP2pro confirm=3.5µM*;HCV NS3 counter=u
Cn1ncnc1COc1nn2c(-c3cc(F)ccc3F)nnc2cc1C(C)(C)C,-5%,
CC(C)=CCN1Cc2ccccc2NC(=O)C12CCNC2 (centres undefined),10µM*,
O=C1Nc2ccccc2/C1=C\c1ccc(O)c(Cl)c1,i,
Oc1c(C(c2ccc(Cl)cc2Cl)N2CCOCC2)sc2nc(-c3ccco3)nn12 (centres undefined),-20%,
NC(Cc1c[nH]c2ccc(O)cc12)C(=O)O (centres undefined),u,nsP2 cell sec=8%;NSP2 full ctr=6%;Furin counterscr=-11%;NS23 peptide cs=-19%;Papain cs=-8%;nsP2pro confirm=-26%;HCV NS3 counter=i
